The panel holds about 79,000 compounds, 15% with a hit somewhere; the sample as a whole holds those more often. Active and inactive are the calls of the source. Cut-off read from the data, not from the text of the source: active = growth inhibition above about 70%; inactive = the rest.
How the values were obtained:
[1] = NCI Yeast Anticancer Drug Screen. Data for the mec2-1 strain (AID 157); conditions: S. cerevisiae mec2-1 strain, hits give high values
Procedure, shortened: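 Each compound was tested on mec2-1 yeast, a strain altered in DNA damage repair or cell cycle control. Growth inhibition is reported relative to vehicle.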

[2] = NCI Yeast Anticancer Drug Screen. Data for the sgs1 mgt1 strain (AID 161);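 note: 0% = growth of cultures given vehicle only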; conditions: S. cerevisiae sgs1 mgt1 strain, hits give high values
Procedure, shortened: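 Test agents were incubated with a DNA-repair-mutant yeast strain. Growth was then read and compared against vehicle-treated controls.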

[3] = NCI Yeast Anticancer Drug Screen. Data for the CLN2oe strain (AID 163);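 note: 0% = growth of vehicle-only control cultures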; conditions: S. cerevisiae CLN2oe strain, hits give high values
Procedure, shortened: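 First, the altered yeast strain was treated with each compound; second, its growth was measured; finally, inhibition was derived by comparison with vehicle controls.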

[4] = NCI Yeast Anticancer Drug Screen. Data for the cln2 rad14 strain (AID 165);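 note: 0% = growth equal to vehicle treated cultures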; conditions: S. cerevisiae cln2 rad14 strain, hits give high values
Procedure, shortened: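 Test compounds were added to cln2 rad14 yeast cultures; inhibition of growth was then determined by comparison with vehicle treatment.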

[5] = NCI Yeast Anticancer Drug Screen. Data for the bub3 strain (AID 167); conditions: S. cerevisiae bub3 mutant strain, hits give high values
Procedure, shortened: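 Mutant yeast screening strain plus compound; vehicle-treated cultures serve as the 0% inhibition reference.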

[6] = NCI Yeast Anticancer Drug Screen. Data for the wt2 strain (AID 169); conditions: S. cerevisiae wt2 strain growth inhibition, hits give high values
Procedure, shortened: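 The panel's yeast strains carry defined changes in DNA repair or cell cycle genes. Each strain is grown with compound, and growth loss is scored relative to vehicle.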

[7] = NCI Yeast Anticancer Drug Screen. Data for the mlh1 strain (AID 171);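 note: 0% = growth of vehicle-treated control cultures of the same strain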; conditions: S. cerevisiae mlh1 strain growth inhibition, hits give high values
Procedure, shortened: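 Inhibition values reflect reduced yeast growth in the presence of compound, referenced to vehicle controls, using a strain chosen for its alteration in DNA repair or cell cycle control.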

[8] = NCI Yeast Anticancer Drug Screen. Data for the sgs1 strain (AID 173);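 note: 0% = growth of vehicle-only control cultures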; conditions: S. cerevisiae sgs1 mutant, hits give high values
Procedure, shortened: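 Vehicle-treated cultures served as reference for growth inhibition of a yeast strain altered in DNA damage repair or cell cycle control after compound exposure.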

[9] = NCI Yeast Anticancer Drug Screen. Data for the mlh1 rad18 strain (AID 175); conditions: S. cerevisiae mlh1 rad18 strain growth inhibition, hits give high values
Procedure, shortened: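 Inhibition values reflect reduced growth of mutant yeast versus vehicle-treated controls following compound exposure; the mutations affect DNA damage repair.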

[10] = NCI Yeast Anticancer Drug Screen. Data for the rad18 strain (AID 177); conditions: S. cerevisiae rad18 mutant growth inhibition, hits give high values
Procedure, shortened: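 Steps: expose repair-mutant yeast to compound; measure growth; express as inhibition relative to vehicle control.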

[11] = NCI Yeast Anticancer Drug Screen. Data for the rad52 strain (AID 147);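 note: 0% = growth of vehicle-treated control cultures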; conditions: S. cerevisiae rad52 mutant growth inhibition, hits give high values
Procedure, shortened: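 Inhibition of yeast growth, referenced to vehicle controls, was the measured output for a strain with defective DNA damage repair.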

[12] = NCI Yeast Anticancer Drug Screen. Data for the wt1 strain (AID 149);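 note: 0% = growth of vehicle-treated wt1 cultures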; conditions: S. cerevisiae wt1 strain (SPY 50644) growth inhibition, hits give high values
Procedure, shortened: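 Each compound is tested on wt1 yeast and the loss of growth versus vehicle gives the inhibition value.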

[13] = NCI Yeast Anticancer Drug Screen. Data for the rad50EPP+ strain (AID 151);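 note: 0% = growth of vehicle-treated control cultures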; conditions: S. cerevisiae rad50 mutant strain, hits give high values
Procedure, shortened: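 Genetically defined yeast (rad50EPP+, DNA damage repair alteration) is grown with compound, and inhibition of growth is expressed relative to vehicle-treated controls.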

[14] = NCI Yeast Anticancer Drug Screen. Data for the rad50 strain (AID 155);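 note: 0% = growth of vehicle-only cultures of the same strain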; conditions: S. cerevisiae rad50 strain growth inhibition, hits give high values
Procedure, shortened: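 Vehicle-treated cultures provide the reference for the growth inhibition reported for compound-exposed, repair-deficient yeast.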

[15] = NCI Yeast Anticancer Drug Screen. Data for the rad14 strain (AID 159);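 note: 0% = growth of vehicle-treated control cultures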; conditions: S. cerevisiae rad14 strain growth inhibition, hits give high values
Procedure, shortened: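 Inhibition of growth is reported for a repair-deficient yeast mutant following compound treatment, calculated relative to cultures that received vehicle.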

[16] = at 5.0 µM (retest, dose inferred, filed as 0.5)
[17] = at 50.0 µM (retest, dose inferred, filed as 5.0)

Measured: growth inhibition

COC1CC(CC2CCC(C)C(C(C)C(=O)O)O2)OC2(OC(C)(C3CCC(C)(C4OC(C5OC(O)(CO)C(C)CC5C)CC4C)O3)CC2C)C1C (centres undefined)
inactive: [2]; [16] -1% | [3]; at 1.2 µM -46% | [3]; at 3.7 µM -22% | [3]; at 11.0 µM 50% | [4]; [16] 26% | [5]; at 1.2 µM -4% | [5]; at 3.7 µM -4% | [5]; [16] 3% | [5]; at 11.0 µM 25% | [6]; at 1.2 µM -46% | [6]; at 3.7 µM -46% | [6]; at 11.0 µM -18% | [6]; at 33.0 µM 60% | [7]; at 1.2 µM -3% | [7]; at 3.7 µM -15% | [7]; at 11.0 µM 0% | [8]; at 1.2 µM -36% | [8]; at 3.7 µM -22% | [8]; at 11.0 µM -12% | [9]; [16] 30% | [10]; at 1.2 µM -17% | [10]; at 3.7 µM -25% | [10]; at 11.0 µM -11%
active: [1]; at 100.0 µM 97% | [2]; [17] 91% | [2]; at 50.0 µM 89% | [3]; at 33.0 µM 93% | [3]; at 100.0 µM 96% | [4]; [17] 88% | [4]; at 50.0 µM 84% | [5]; at 33.0 µM 84% | [5]; [17] 82% | [5]; at 50.0 µM 86.3% | [5]; at 100.0 µM 97% | [6]; at 100.0 µM 91% | [7]; at 33.0 µM 83% | [7]; at 100.0 µM 97% | [8]; at 33.0 µM 88% | [8]; at 100.0 µM 97% | [9]; [17] 96% | [9]; at 50.0 µM 87.8% | [10]; at 33.0 µM 93% | [10]; at 100.0 µM 97%

Cc1ccc2nc3sc(=O)sc3nc2c1
active: [11]; at 11.0 µM 99% | [11]; at 33.0 µM 98% | [11]; at 100.0 µM 96% | [12]; at 11.0 µM 88% | [12]; at 33.0 µM 98% | [12]; at 100.0 µM 97% | [13]; at 11.0 µM 79% | [13]; at 33.0 µM 96% | [13]; at 100.0 µM 95% | [14]; at 11.0 µM 96% | [14]; at 33.0 µM 97% | [14]; [17] 92% | [14]; at 50.0 µM 97% | [14]; at 100.0 µM 96% | [1]; at 11.0 µM 98% | [1]; at 33.0 µM 98% | [1]; [17] 97% | [1]; at 50.0 µM 93.8% | [1]; at 100.0 µM 97% | [15]; at 11.0 µM 99% | [15]; at 33.0 µM 98% | [15]; at 100.0 µM 97% | [2]; [17] 94% | [2]; at 50.0 µM 98.1% | [3]; at 33.0 µM 94% | [3]; at 100.0 µM 97% | [4]; [17] 89% | [4]; at 50.0 µM 92% | [5]; at 33.0 µM 97% | [5]; [17] 91% | [5]; at 50.0 µM 97% | [5]; at 100.0 µM 95% | [6]; at 11.0 µM 95% | [6]; at 33.0 µM 98% | [6]; at 100.0 µM 97% | [8]; at 11.0 µM 97% | [8]; at 33.0 µM 97% | [8]; at 100.0 µM 96% | [9]; [17] 91% | [9]; at 50.0 µM 96.2% | [10]; at 11.0 µM 99% | [10]; at 33.0 µM 98% | [10]; at 100.0 µM 97%
inactive: [11]; at 1.2 µM 48% | [11]; at 3.7 µM 66% | [12]; at 1.2 µM -2% | [12]; at 3.7 µM 22% | [13]; at 1.2 µM 26% | [13]; at 3.7 µM 49% | [14]; at 1.2 µM 13% | [14]; at 3.7 µM 27% | [14]; [16] 27% | [1]; at 1.2 µM 16% | [1]; at 3.7 µM 37% | [1]; [16] -7% | [15]; at 1.2 µM 14% | [15]; at 3.7 µM 33% | [2]; [16] 13% | [3]; at 1.2 µM -15% | [3]; at 3.7 µM 7% | [3]; at 11.0 µM 37% | [4]; [16] 30% | [5]; at 1.2 µM -2% | [5]; at 3.7 µM 14% | [5]; [16] 59% | [5]; at 11.0 µM 52% | [6]; at 1.2 µM 11% | [6]; at 3.7 µM 34% | [8]; at 1.2 µM 42% | [8]; at 3.7 µM 68% | [9]; [16] 38% | [10]; at 1.2 µM 29% | [10]; at 3.7 µM 56%

Cc1ccc2c(c1)C1(C)c3cc(C)ccc3SP1S2 (centres undefined)
inactive: [11]; at 1.2 µM 20% | [11]; at 3.7 µM 22% | [11]; at 11.0 µM 20% | [11]; at 33.0 µM 51% | [11]; at 100.0 µM 55% | [12]; at 1.2 µM 19% | [12]; at 3.7 µM 9% | [12]; at 11.0 µM 25% | [12]; at 33.0 µM 26% | [12]; at 100.0 µM 36% | [13]; at 1.2 µM 4% | [13]; at 3.7 µM 7% | [13]; at 11.0 µM 17% | [13]; at 33.0 µM 47% | [13]; at 100.0 µM 50% | [14]; at 1.2 µM 17% | [14]; at 3.7 µM 11% | [14]; [16] -4% | [14]; at 11.0 µM 18% | [14]; at 33.0 µM 39% | [14]; [17] 51% | [14]; at 100.0 µM 54% | [1]; at 1.2 µM 11% | [1]; at 3.7 µM 21% | [1]; [16] -12% | [1]; at 11.0 µM 18% | [1]; at 33.0 µM 30% | [1]; [17] 17% | [1]; at 50.0 µM 40.1% | [1]; at 100.0 µM 30% | [15]; at 1.2 µM 0% | [15]; at 3.7 µM -10% | [15]; at 11.0 µM -23% | [15]; at 33.0 µM 15% | [15]; at 100.0 µM 29% | [2]; [16] 6% | [2]; [17] 54% | [2]; at 50.0 µM 63% | [3]; at 1.2 µM 15% | [3]; at 3.7 µM -13% | [3]; at 11.0 µM -14% | [3]; at 33.0 µM 25% | [3]; at 100.0 µM 4% | [4]; [16] 28% | [4]; at 50.0 µM 52.9% | [5]; at 1.2 µM 23% | [5]; at 3.7 µM 18% | [5]; [16] -3% | [5]; at 11.0 µM 20% | [5]; at 33.0 µM 22% | [5]; [17] 59% | [5]; at 50.0 µM 42.8% | [5]; at 100.0 µM 42% | [6]; at 1.2 µM 13% | [6]; at 3.7 µM 1% | [6]; at 11.0 µM 18% | [6]; at 33.0 µM 36% | [6]; at 100.0 µM 50% | [7]; at 1.2 µM -5% | [7]; at 3.7 µM -22% | [7]; at 11.0 µM -3% | [7]; at 33.0 µM 26% | [7]; at 100.0 µM 39% | [8]; at 1.2 µM 6% | [8]; at 3.7 µM 4% | [8]; at 11.0 µM 18% | [8]; at 33.0 µM 46% | [8]; at 100.0 µM 51% | [9]; [16] 4% | [9]; at 50.0 µM 46.9% | [10]; at 1.2 µM 8% | [10]; at 3.7 µM -3% | [10]; at 11.0 µM 7% | [10]; at 33.0 µM 27% | [10]; at 100.0 µM 52%
active: [14]; at 50.0 µM 71.7% | [4]; [17] 71% | [9]; [17] 74%

Reference: PubChem BioAssay (NCI)
